Test results reported in PubChem BioAssay AID1159580 (chemical genetic matrix, 2015).
About 2,000 (36%) of roughly 5,500 compounds were called active. About 18% were inconclusive and are not listed. Rule as the data show it: active = normalized growth mostly below about 0.91 (no sharp cut-off); inconclusive = no clear call, values can overlap the other calls; inactive = mostly above about 0.92. This is one part of the list.

Test: chemical genetic growth profiling, strain panel (AID 1159580);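 also: tested at 20 µM; growth read once vehicle control cultures reached saturation at 30 °C; 1 = growth at the plate median or of vehicle wells; lower values mean less growth of the strain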
Details: growth OD
[1] = S. cerevisiae deletion strains, locus YDL101C, strain DUN1, stronger effect = lower value
[2] = S. cerevisiae deletion strains, locus YHR030C, strain SLT2, stronger effect = lower value

Measured: normalized growth

COc1cc2nc(-c3cccs3)oc(=O)c2cc1OC
inactive: S. cerevisiae deletion strains, locus YAL013W, strain DEP1, stronger effect = lower value 0.984 | S. cerevisiae deletion strains, locus YBR229C, strain ROT2, stronger effect = lower value 0.984 | [1] 0.987 | S. cerevisiae deletion strains, locus YDR150W, strain NUM1, stronger effect = lower value 0.908 | S. cerevisiae deletion strains, locus YEL061C, strain CIN8, stronger effect = lower value 0.981 | S. cerevisiae deletion strains, locus YGR078C, strain PAC10, stronger effect = lower value 0.987 | S. cerevisiae deletion strains, locus YGR229C, strain SMI1, stronger effect = lower value 1 | [2] 0.864 | S. cerevisiae deletion strains, locus YHR087W, strain rtc3, stronger effect = lower value 0.985 | S. cerevisiae deletion strains, locus YJL187C, strain SWE1, stronger effect = lower value 0.999 | S. cerevisiae deletion strains, locus YJR043C, strain POL32, stronger effect = lower value 0.978 | S. cerevisiae deletion strains, locus YJR075W, strain HOC1, stronger effect = lower value 0.971 | S. cerevisiae deletion strains, locus YLR039C, strain RIC1, stronger effect = lower value 0.999 | S. cerevisiae deletion strains, locus YLR058C, strain SHM2 (second series), stronger effect = lower value 0.994 | S. cerevisiae deletion strains, locus YLR085C, strain ARP6, stronger effect = lower value 0.936 | S. cerevisiae deletion strains, locus YLR262C, strain YPT6, stronger effect = lower value 1.01 | S. cerevisiae deletion strains, locus YML094W, strain GIM5, stronger effect = lower value 0.978 | S. cerevisiae deletion strains, locus YMR219W, strain ESC1, stronger effect = lower value 0.994 | S. cerevisiae deletion strains, locus YMR263W, strain SAP30, stronger effect = lower value 0.9 | S. cerevisiae deletion strains, locus YMR307W, strain GAS1, stronger effect = lower value 0.945 | S. cerevisiae deletion strains, locus YNL153C, strain GIM3, stronger effect = lower value 0.971 | S. cerevisiae deletion strains, locus YNL298W, strain CLA4 (second series), stronger effect = lower value 0.993 | S. cerevisiae deletion strains, locus YNL322C, strain KRE1, stronger effect = lower value 0.984 | S. cerevisiae deletion strains, locus YNR030W, strain Alg12, stronger effect = lower value 0.983 | S. cerevisiae deletion strains, locus YPL055C, strain LGE1, stronger effect = lower value 1.11 | S. cerevisiae deletion strains, locus YPL241C, strain CIN2, stronger effect = lower value 0.976 | S. cerevisiae deletion strains, locus YPR135W, strain CTF4, stronger effect = lower value 0.879 | S. cerevisiae strains, strain wild type, stronger effect = lower value 1

Cc1ccc2nc(-c3ccc([N+](=O)[O-])o3)oc(=O)c2c1
inactive: S. cerevisiae deletion strains, strain NNK1, stronger effect = lower value 0.93
active: S. cerevisiae deletion strains, locus YAR019C, strain CDC15, stronger effect = lower value 0.0888 | S. cerevisiae deletion strains, locus YBL105C, strain PKC1, stronger effect = lower value 0.0913 | S. cerevisiae deletion strains, locus YBR135W, strain CKS1, stronger effect = lower value 0.193 | S. cerevisiae deletion strains, locus YBR136W, strain MEC1, stronger effect = lower value 0.181 | S. cerevisiae deletion strains, locus YBR160W, strain CDC28, stronger effect = lower value 0.231 | S. cerevisiae deletion strains, locus YDL017W, strain CDC7, stronger effect = lower value 0.259 | S. cerevisiae deletion strains, locus YDL028C, strain MPS1, stronger effect = lower value 0.595 | [1] 0.162 | S. cerevisiae deletion strains, locus YDL214C, strain PRR2, stronger effect = lower value 0.1 | S. cerevisiae deletion strains, locus YDR226W, strain ADK1, stronger effect = lower value 0.361 | S. cerevisiae deletion strains, locus YDR477W, strain SNF1, stronger effect = lower value 0.0976 | S. cerevisiae deletion strains, locus YER123W, strain YCK3, stronger effect = lower value 0.14 | S. cerevisiae deletion strains, locus YER133W, strain GLC7, stronger effect = lower value 0.116 | S. cerevisiae deletion strains, locus YFL009W, strain cdc4, stronger effect = lower value 0.37 | S. cerevisiae deletion strains, locus YFL029C, strain CAK1, stronger effect = lower value 0.124 | S. cerevisiae deletion strains, locus YFR019W, strain FAB1, stronger effect = lower value 0.112 | S. cerevisiae deletion strains, locus YFR028C, strain CDC14, stronger effect = lower value 0.149 | S. cerevisiae deletion strains, locus YGR040W, strain KSS1, stronger effect = lower value 0.109 | S. cerevisiae deletion strains, locus YGR052W, strain FMP48, stronger effect = lower value 0.112 | S. cerevisiae deletion strains, locus YGR092W, strain DBF2, stronger effect = lower value 0.108 | [2] 0.141 | S. cerevisiae deletion strains, locus YHR079C, strain IRE1, stronger effect = lower value 0.139 | S. cerevisiae deletion strains, locus YHR082C, strain KSP1, stronger effect = lower value 0.131 | S. cerevisiae deletion strains, locus YHR205W, strain SCH9, stronger effect = lower value 0.00195 | S. cerevisiae deletion strains, locus YIL147C, strain SLN1, stronger effect = lower value 0.52 | S. cerevisiae deletion strains, locus YJL095W, strain BCK1, stronger effect = lower value 0.121 | S. cerevisiae deletion strains, locus YJL157C, strain FAR1, stronger effect = lower value 0.0957 | S. cerevisiae deletion strains, locus YJR016C, strain ILV3, stronger effect = lower value 0.376 | S. cerevisiae deletion strains, locus YJR066W, strain TOR1 (second series), stronger effect = lower value 0.103 | S. cerevisiae deletion strains, locus YJR066W, strain TOR1, stronger effect = lower value 0.121 | S. cerevisiae deletion strains, locus YKL048C, strain ELM1, stronger effect = lower value 0.119 | S. cerevisiae deletion strains, locus YKL067W, strain YNK1, stronger effect = lower value 0.138 | S. cerevisiae deletion strains, locus YKL101W, strain HSL1, stronger effect = lower value 0.107 | S. cerevisiae deletion strains, locus YKL193C, strain SDS22, stronger effect = lower value 0.142 | S. cerevisiae deletion strains, locus YKL203C, strain TOR2, stronger effect = lower value 0.101 | S. cerevisiae deletion strains, locus YLR113W, strain HOG1, stronger effect = lower value 0.157 | S. cerevisiae deletion strains, locus YLR133W, strain CKI1, stronger effect = lower value 0.0945 | S. cerevisiae deletion strains, locus YLR403W, strain SFP1, stronger effect = lower value 0.000914 | S. cerevisiae deletion strains, locus YML070W, strain DAK1, stronger effect = lower value 0.12 | S. cerevisiae deletion strains, locus YMR001C, strain CDC5, stronger effect = lower value 0.127 | S. cerevisiae deletion strains, locus YMR205C, strain PFK2 (second series), stronger effect = lower value 0.11 | S. cerevisiae deletion strains, locus YMR277W, strain FCP1, stronger effect = lower value 0.124 | S. cerevisiae deletion strains, locus YNL006W, strain LST8, stronger effect = lower value 0.0975 | S. cerevisiae deletion strains, locus YNL020C, strain ARK1, stronger effect = lower value 0.105 | S. cerevisiae deletion strains, locus YNL161W, strain CBK1, stronger effect = lower value 0.142 | S. cerevisiae deletion strains, locus YNL183C, strain NPR1, stronger effect = lower value 0.118 | S. cerevisiae deletion strains, locus YNL207W, strain RIO2, stronger effect = lower value 0.12 | S. cerevisiae deletion strains, locus YNL222W, strain SSU72, stronger effect = lower value 0.101 | S. cerevisiae deletion strains, locus YNL307C, strain MCK1 (second series), stronger effect = lower value 0.1 | S. cerevisiae deletion strains, locus YOL078W, strain AVO1, stronger effect = lower value 0.164 | S. cerevisiae deletion strains, locus YOL136C, strain PFK27, stronger effect = lower value 0.19 | S. cerevisiae deletion strains, locus YOR061W, strain CKA2, stronger effect = lower value 0.0958 | S. cerevisiae deletion strains, locus YOR119C, strain RIO1, stronger effect = lower value 0.123 | S. cerevisiae deletion strains, locus YOR231W, strain MKK1, stronger effect = lower value 0.127 | S. cerevisiae deletion strains, locus YOR329C, strain SCD5, stronger effect = lower value 0.0982 | S. cerevisiae deletion strains, locus YPL031C, strain PHO85, stronger effect = lower value 0.102 | S. cerevisiae deletion strains, locus YPL153C, strain RAD53, stronger effect = lower value 0.136 | S. cerevisiae deletion strains, locus YPL204W, strain HRR25, stronger effect = lower value 0.116 | S. cerevisiae deletion strains, locus YPL209C, strain IPL1, stronger effect = lower value 0.179 | S. cerevisiae deletion strains, locus YPL256C, strain CLN2, stronger effect = lower value 0.174 | S. cerevisiae deletion strains, locus YPR025C, strain CCL1, stronger effect = lower value 0.119 | S. cerevisiae deletion strains, locus YPR111W, strain DBF20, stronger effect = lower value 0.32 | S. cerevisiae deletion strains, strain TSCII, stronger effect = lower value 0.106
